Test results: PubChem BioAssay (NCATS)
Inconclusive results are not listed. Activity calls are given as the source filed them. Unless noted, calls come from the whole dose curve; as a rule, active = well fitted curve in the direction sought with a large enough effect; inconclusive = small, poorly fitted or top-dose-only effect, or another doubt; inactive = no such curve, though single readings can be large; an effect the other way counts as inactive or inconclusive.

How the values were obtained:
[1] = target: Aldehyde dehydrogenase, mitochondrial (Homo sapiens) (UniProt P05091); experiment: qHTS for Inhibitors of the Aldehyde Dehydrogenase Family (ALDH2) Validation screens (AID 2061302; active = well fitted inhibition curve with a large enough effect; title and protocol of this record describe different tests;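 note: plate controls were DMSO vehicle for no effect and maximal DPI positive control response for full effect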)
[2] = target: Retinaldehyde dehydrogenase 3 (Homo sapiens) (UniProt P47895); experiment: qHTS for Inhibitors of the Aldehyde Dehydrogenase Family (ALDH1A3) Validation screen (AID 2061312); note: % is set by controls: 0 for no effect and ±100 for the full control effect; nearly all actives have a fitted effect of over 45% in size
[3] = target: Aldehyde dehydrogenase, mitochondrial (Homo sapiens) (UniProt P05091); experiment: qHTS for Inhibitors of the Aldehyde Dehydrogenase Family (ALDH2) Confirmatory screens (AID 2061303; active = well fitted inhibition curve with a large enough effect; title and protocol of this record describe different tests; note: % is set by controls: 0 for no effect and ±100 for the full control effect; nearly all actives have a fitted effect of over 45% in size)
[4] = BET inhibitor-based combinations targeting novel dependencies in MECOM-rearranged (r) AML: SET-2 cell line (AID 2202231); details: SET-2 AML cells viability, CellTiter-Glo luminescence, 48 h; viability: active compounds read low, concentration not given here; note: nearly all actives have a fitted effect of over 35% in size; note: potency is the fitted concentration of half-maximal effect;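 for viability: plate controls were DMSO treated cells for no effect and wells without cells for full effect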
Summary of the method: (§1)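 Luminescent ATP readout (CellTiter-Glo) after 48 hr drug exposure gives viability. Curves span 11 concentrations and are normalized to DMSO and empty wells. Activity is reported as area under the curve and its Z-transform within each cell line.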

[5] = BET inhibitor-based combinations targeting novel dependencies in MECOM-rearranged (r) AML: OCI-AML3 cell line (AID 2202232); details: Potency: OCI-AML3 viability; note: nearly all actives have a fitted effect of over 35% in size; note: potency is the fitted concentration of half-maximal effect
Summary of the method: as §1

[6] = BET inhibitor-based combinations targeting novel dependencies in MECOM-rearranged (r) AML: MV-4-11 cell line (AID 2202233); note: nearly all actives have a fitted effect of over 45% in size; note: potency is the fitted concentration of half-maximal effect
Summary of the method: (§2)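 Luminescent ATP readout (CellTiter-Glo, 15 min at room temperature) after 48 hr drug exposure gave viability. Dose-response curves, normalized to DMSO and empty-well controls, were summarized as area under the curve and its mean-centred Z-score.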

[7] = BET inhibitor-based combinations targeting novel dependencies in MECOM-rearranged (r) AML: HNT-34 cell line (AID 2202234); note: nearly all actives have a fitted effect of over 35% in size; note: potency is the fitted concentration of half-maximal effect
Summary of the method: as §2

[8] = BET inhibitor-based combinations targeting novel dependencies in MECOM-rearranged (r) AML: UCSD-AML1 cell line (AID 2202235); note: nearly all actives have a fitted effect of over 40% in size; note: potency is the fitted concentration of half-maximal effect
Summary of the method: as §2

[9] = BET inhibitor-based combinations targeting novel dependencies in MECOM-rearranged (r) AML: AML-191 cell line (AID 2202236; note: nearly all actives have a fitted effect of over 35% in size; note: potency is the fitted concentration of half-maximal effect)
Summary of the method: as §1

[10] = BET inhibitor-based combinations targeting novel dependencies in MECOM-rearranged (r) AML: AML-194 cell line (AID 2202237; note: nearly all actives have a fitted effect of over 40% in size; note: potency is the fitted concentration of half-maximal effect)
Summary of the method: as §1

[11] = target: Retinaldehyde dehydrogenase 3 (Homo sapiens) (UniProt P47895); experiment: qHTS for Inhibitors of the Aldehyde Dehydrogenase Family (ALDH1A3) Primary screen (AID 2061315);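 note: plate controls were DMSO vehicle for no effect and reference inhibitor for full effect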

CCn1cc(C(=O)O)c(=O)c2ccc(C)nc21
inactive: Potency [1] | Potency [2]

Cc1ccc(Cl)c(Nc2ccccc2C(=O)O)c1Cl
inactive: Potency [1] | Potency [2]

NC(N)=NCCC[C@H](N)C(=O)O
inactive: Potency [1] | Potency [2]

CN(C)CCC(c1ccc(Br)cc1)c1ccccn1 (stereo not drawn)
inactive: Potency [1] | Potency [2]

COc1ccc(C(=O)/C(Cc2cc(OC)c(OC)c(OC)c2)=C(\C(=O)O)c2ccc3c(c2)OCO3)cc1
inactive: Potency [1] | Potency [2]

Cc1cn([C@H]2C=C[C@@H](CO)O2)c(=O)[nH]c1=O
inactive: Potency [1] | Potency [2]

NCC(O)c1ccc(O)c(O)c1 (stereo not drawn)
inactive: Potency [1] | Potency [2]

C[C@@H](NC(=O)Nc1ccc(Cl)cc1)c1onc(-c2ccc(F)cc2)c1C(=O)O
inactive: Potency [3]

CC(=O)c1cccc(NC(=O)CCS(=O)(=O)c2ccc3c(c2)n(C)c(=O)c(=O)n3C)c1
inactive: Potency [3]

O=C1c2c(O)ccc(O)c2C(=O)c2c(NCCNCCO)ccc(NCCNCCO)c21
inactive: Potency [1]
active: Potency [4] 742 nM | Potency [5] 209 nM | Potency [6] 74.2 nM | Potency [7] 132 nM | Potency [8] 148 nM | Potency [9] 372 nM | Potency [10] 372 nM

FC(F)(F)c1ccnc(-c2cc(NCc3ccccn3)nc3[nH]ccc23)c1
inactive: Potency [3]

NC[C@H](O)c1ccc(O)c(O)c1
inactive: Potency [1] | Potency [11] | viability [4] 116% | Potency [5] | Potency [6] | Potency [7] | Potency [8] | Potency [9] | Potency [10]

COc1ccc(-c2ccc(C(=O)NCc3cccc(C(F)(F)F)c3)cc2)nn1
inactive: Potency [3]

Cn1c(=O)c2[nH]cnc2n(C)c1=O
inactive: Potency [1] | Potency [2] | viability [4] 117% | Potency [5] | Potency [6] | Potency [7] | Potency [8] | Potency [9] | Potency [10]

CN1CCN(C2=Nc3cc(Cl)ccc3Nc3ccccc32)CC1
inactive: Potency [1] | Potency [2] | Potency [5] | Potency [6] | Potency [10]
active: Potency [7] 20900 nM

O=C(C1CCCCC1)N1CC(=O)N2CCc3ccccc3C2C1 (stereo not drawn)
inactive: Potency [1] | Potency [2] | viability [4] 120% | Potency [5] | Potency [6] | Potency [7] | Potency [8] | Potency [9] | Potency [10]

CC(C)C(=O)Nc1ccc([N+](=O)[O-])c(C(F)(F)F)c1
inactive: Potency [1] | Potency [2] | viability [4] 93.1% | Potency [8] | Potency [9] | Potency [10]

CN(C)CCOC(c1ccccc1)c1ccccc1
inactive: Potency [1] | viability [4] 105% | Potency [5] | Potency [6] | Potency [7] | Potency [9] | Potency [10]

O=C1c2ccccc2-c2n[nH]c3cccc1c23
active: Potency [5] 4680 nM | Potency [6] 3320 nM | Potency [7] 13200 nM
inactive: Potency [1] | Potency [2]

CC(=O)OCC(=O)[C@@]1(O)CC[C@H]2[C@@H]3CCC4=CC(=O)CC[C@]4(C)[C@H]3C(=O)C[C@@]21C
inactive: Potency [1] | Potency [2] | viability [4] 122% | Potency [5] | Potency [6] | Potency [7] | Potency [9] | Potency [10]

NCCCC(N)(C(=O)O)C(F)F (stereo not drawn)
inactive: Potency [1] | viability [4] 102% | Potency [5] | Potency [6] | Potency [7] | Potency [8] | Potency [9] | Potency [10]

Cc1ccc(S(=O)(=O)N2CCN(C3CCN(CCc4ccccc4)C3=O)CC2)cc1 (stereo not drawn)
inactive: Potency [3]

COc1cc2c(c(OC)c1OC)-c1ccc(OC)c(=O)cc1[C@@H](NC(C)=O)CC2
active: Potency [4] 66.1 nM | Potency [5] 29.5 nM | Potency [8] 41.7 nM | Potency [9] 33.2 nM
inactive: Potency [1]

N[C@@H]1CONC1=O
inactive: Potency [1] | Potency [2] | viability [4] 117% | Potency [6] | Potency [7] | Potency [8] | Potency [9] | Potency [10]

N[C@@H](Cc1c[nH]c2ccc(O)cc12)C(=O)O
inactive: Potency [1] | Potency [2] | viability [4] 98.1% | Potency [5] | Potency [6] | Potency [8] | Potency [9] | Potency [10]

CN1C2CCC1CC(OC(=O)C(CO)c1ccccc1)C2 (stereo not drawn)
inactive: Potency [1] | Potency [2] | viability [4] 89.7% | Potency [6] | Potency [7] | Potency [8] | Potency [9] | Potency [10]

OCCN(CCO)c1nc(N2CCCCC2)c2nc(N(CCO)CCO)nc(N3CCCCC3)c2n1
inactive: Potency [1] | Potency [2] | Potency [8] | Potency [10]

COc1nc(C)nc(Cl)c1NC1=NCCN1
inactive: Potency [1] | Potency [2] | viability [4] 107% | Potency [5] | Potency [7] | Potency [8] | Potency [9]

O=c1c(-c2ccc(O)cc2)coc2cc(O)ccc12
active: Potency [6] 23500 nM | Potency [7] 16600 nM
inactive: Potency [1] | Potency [2] | Potency [8] | Potency [9] | Potency [10]

Nc1nc2ccc(OC(F)(F)F)cc2s1
inactive: Potency [1] | Potency [2] | viability [4] 89.4%
active: Potency [7] 16600 nM | Potency [8] 26300 nM

CCN1C(=O)c2ccccc2S(=O)c2ccc(C(=O)N3CCN(c4ccccc4)CC3)cc21 (stereo not drawn)
inactive: Potency [3]

CCOc1ccc(-c2csc(-c3nc(-c4ccc(Br)s4)cs3)n2)cc1
inactive: Potency [3]
